The list is not random: actives were taken first. Their share in the collection is about 19%.
Pf growth 48h – inhibits P. falciparum growth in the first generation, 48 h. P. falciparum luciferase growth in erythrocytes, 48 h. Potency, µM (series often up to 28.7 µM), for the others: at the highest dose activity change, negative = inhibition, usual class: inhibitors. 5.9% of 310,000 active. AID 504832; also: potency is read from the fitted curve at half-maximal effect; % is scaled to controls: 0 for no effect and ±100 for the full control effect
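In quantitative HTS format, infected erythrocytes bearing luciferase-reporter parasites were treated for a single generation at 37 C. Luminescence after adding detection reagent served as the growth measure.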
Shiga toxin inh – Shiga toxin inhibition. Vero cells, Shiga toxin protein synthesis inhibition reporter. inhibition, % at 38.7 µM. 9.2% of 290,000 active. AID 2315; in the data active = inhibition mostly above about 28%, no sharp cut-off; inactive = mostly below about 43%; also: 0% is about no effect
AMA1-RON2 inh – inhibitors of Plasmodium falciparum AMA1-RON2 interaction | AlphaScreen AMA1-biotinylated RON2 peptide binding | Potency, µM (series often up to 58.2 µM), inactives show at the top dose activity change, negative = inhibition, hits mostly inhibitors | 0.2% of 360,000 active;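 also: potency is read from the fitted curve at half-maximal effect; 0% = vehicle wells and -100% = peptide control; nearly all actives have a fitted effect of over 45% in size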
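AMA1 (3D7) with his tag at 25 nM final met compounds first, then biotinylated RON2 peptide at 25 nM; detection used donor plus acceptor beads, 10 µg/mL apiece, read by AlphaScreen after 30 min at room temperature.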
Cycloheximide cs – affects cycloheximide protein synthesis inhibition readout, counter-screen; cell reporter, cycloheximide protein synthesis inhibition counterscreen; max response, %; 12% of 300,000 active; in the data active = max response mostly above about 13%, no sharp cut-off; inactive = mostly below about 14%; also: read at 38.3 µM for the half of the compounds with a filed dose; 0% is about no effect
SARS PLpro yeast – SARS-CoV PLP inhibition in yeast; S. cerevisiae expressing SARS-CoV PLpro, growth rescue; 0.19% of 330,000 active; AID 485353; Potency, µM (top dose mostly 32.9 µM), for the others: at the highest dose activity, positive = growth rescue, actives largely listed as activators; calls by dose curve; also: potency is read from the fitted curve at half-maximal effect; 0% is about no effect; nearly all actives have a fitted effect of over 55% in size
Pf growth 96h – P. falciparum growth inhibition at 96 hours. P. falciparum luciferase reporter growth, 96 h. 6.9% of 320,000 active. Potency, µM (top dose mostly 28.7 µM), without a hit: at the highest dose activity change, negative = inhibition, usual class: inhibitors; also: potency is read from the fitted curve at half-maximal effect; % is scaled to controls: 0 for no effect and ±100 for the full control effect
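Luminescence readout: decreased luciferase signal marks inhibited growth of reporter-expressing P. falciparum in infected red cells (2% hematocrit, 0.05% parasitemia final), exposed to compound two generations (96 h, 37 C, 5% CO2).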
Starred values were filed as active, the others as inactive; i = inactive; ? = inconclusive; / = no result shown; [ ] = dose if it differs, or a comment. Unless noted, calls follow the shape of the dose curve; as a rule, active = well fitted curve in the direction sought with a large enough effect; inconclusive = small, poorly fitted or top-dose-only effect, or another doubt; inactive = no such curve, though single readings can be large; an effect the other way counts as inactive or inconclusive.

SMILES | Pf growth 48h | Shiga toxin inh | AMA1-RON2 inh | Cycloheximide cs | SARS PLpro yeast | Pf growth 96h
COc1cccc(-c2ccc(NC(=O)C3CCCN(Cc4cccc(C)n4)C3)cc2)c1 (stereo not drawn) | / | / | 15.7% | / | / | /
Nc1sc(-c2ccccc2)c(Cc2ccccc2)c1C(=O)O | 5.9% | -14.9 | 11.7% | -3.5 | 0.6% | 5.2%
Cc1cc(C)cc(N2C(=O)CC(Sc3ncn[nH]3)C2=O)c1 (stereo not drawn) | -7.6% | -17.7 | 3.3% | -1.5 | -5.0% | i
CCCC(C(=O)NC(C)(C)C)N(CC1CCCO1)C(=O)CNS(=O)(=O)c1ccc(F)cc1 (stereo not drawn) | -23.0% | -2.5 | -3.8% | -6.2 | -2.4% | -17.9%
Cc1ccccc1-[n+]1c(-c2ccccc2)cc(-c2ccccc2)cc1-c1ccccc1 | 0.329µM* | / | -2.8% | / | 1.1% | 0.185µM*
O=C(Cn1cnc(S(=O)(=O)N2CCCCC2)c1)Nc1ccc(OC(F)(F)F)cc1 | -1.8% | -5.3 | 11.3% | 1.1 | 1.0% | -25.9%
NS(=O)(=O)c1ccc(NC(=O)c2ccc3c(c2)OCO3)cc1 | 8.7% | -5.3 | 5.0% | -1.6 | 1.3% | -11.4%
N#C/C(=C\c1c(N2CCOCC2)nc2ccccn2c1=O)S(=O)(=O)c1ccccc1 | -0.2% | -11.7 | -8.2% | -3.9 | 2.0% | -22.8%
CC(C)C[C@@H](C(=O)N[C@@H](C(=O)O)c1ccccc1)N1C(=O)N2CCc3c([nH]c4ccccc34)[C@@]2(C)C1=O | ? | -1.0 | -10.2% | -2.8 | 2.0% | ?
CC(=O)Nc1ccc(C(=O)OCC(=O)NC(=O)NC(C)(C)C)cc1 | / | -19.7 | -12.0% | -4.5 | 6.7% | ?
CCOC(=O)c1cc(C#N)c(N2CCOCC2)nc1-c1ccccc1 | 1.5% | 11.9 | 34.8% | -5.1 | 0.3% | 0.0%
Cc1ccc(/C=C/C(=O)O)cc1S(=O)(=O)Nc1ccc(C(=O)O)cc1 | 2.4% | 17.5 | -10.8% | 1.3 | 1.2% | 20.9%
CC1(C(=O)NS(=O)(=O)C2CC2)CCN(C(=O)c2ccccc2OC(F)(F)F)C1 (stereo not drawn) | / | / | 5.9% | / | / | /
CCOc1ccccc1N1CCN(CC(=O)NC(C)c2ccccc2)CC1 (stereo not drawn) | 1.2% | -4.9 | -10.5% | 0.7 | 0.0% | ?
Cc1c(C(=O)N2CCN(c3ccccc3F)CC2)sc2nc(-c3ccccc3)cn12 | 2.1% | 3.7 | 0.1% | -2.2 | 5.7% | 1.85µM*
CCN(CC)CC(=O)Nc1c(C)cc(C(C)(C)C)cc1C | -5.6% | 39.6* | 11.9% | 32.0* | -2.3% | 59.4%
CCOC(=O)N1CCC(N2CCCC(C(=O)c3cc(C)c(OC)c(C)c3)C2)CC1 (stereo not drawn) | ? | 16.9 | -7.3% | 1.4 | 1.7% | -16.4%
CC(C)(C)OC(=O)N1C(=O)[C@](OC(=O)c2ccccc2)(c2ccc(F)cc2)c2ccccc21 | / | / | -14.6% | / | / | /
CCOC(=O)c1c(NC(=O)CSc2nnnn2C)sc(CC)c1C | ? | -7.5 | -7.3% | -3.9 | -2.7% | 14.0%
Cc1ccc(N)c(N)c1 | 27.6% | 156.7* | -1.0% | 50.6* | -1.4% | 93.2%
Clc1ccc(CS[C@@H](Cn2ccnc2)c2ccc(Cl)cc2Cl)cc1 | 5.1µM* | / | / | / | / | 2.28µM*
CC1(c2ccccc2)NC(=S)N2C1NC(=S)N2c1ccccc1 (stereo not drawn) | / | 17.8 | -0.6% | 0.7 | -6.2% | -9.0%
COc1ccc(Cn2cc3c(-c4ccc(F)cc4)nnc-3c3cc(OC)c(OC)cc32)cc1 | 0.147µM* | -6.9 | -20.0% | 7.0 | 2.8% | 0.147µM*
O=C(CCSCc1cccc(F)c1)NCc1ccc(F)cc1 | 5.1% | -10.7 | -3.4% | -0.6 | -0.7% | ?
C=CCn1c(SCc2nc3c(c(=O)[nH]c(=O)n3CCCC)n2CCC)nnc1-c1ccccc1 | 8.28µM* | 4.0 | 1.3% | -2.4 | 1.8% | /
SMILES | Pf growth 48h | Shiga toxin inh | AMA1-RON2 inh | Cycloheximide cs | SARS PLpro yeast | Pf growth 96h
Cc1ccc(C2CCN(C(=S)NC(C)C)C2)cc1 (stereo not drawn) | 14.5% | 64.1* | 7.3% | 8.7 | 3.0% | 10.8%
O=C(O)c1cccnc1SCc1ccccc1Cl | 19.9% | -14.3 | 1.2% | 0.9 | -0.9% | ?
Cc1ccc(C(=O)/C=C/Nc2ccccc2C(N)=O)cc1 | 125.0% | 24.4 | -12.6% | 19.4* | -23.3% | i
CCC(NC(=O)c1cc(COc2ccc(Cl)cc2OC)on1)c1ccncc1 (stereo not drawn) | 8.8% | 76.5* | 8.1% | 37.9* | 1.2% | -5.4%
COC(=O)c1ccc(C23CC4(C2)[C@H](CN(Cc2ccc(-c5ccccc5)cc2)[C@@H]4c2ccccc2)C3c2ccc(Cl)nc2)cc1 (stereo partly drawn) | 11.7µM* | 18.1 | -0.9% | -2.2 | -0.3% | ?
COc1ccc(CNC(=O)CSCc2ccccc2Cl)cc1 | 26.1% | 65.9* | -2.1% | 62.3* | -3.1% | -9.1%
COC(=O)C1=C(c2ccc3ccccc3c2)C[C@@H]2CC[C@H]1N2C(=O)NC1CC1 | ? | / | 2.4% | / | -7.6% | ?
Cc1ccc(OCCC(=O)Nc2ccc(F)c(Cl)c2)cc1 | 6.9% | -3.6 | 28.4% | 1.3 | 27.1% | 14.7µM*
CC1(C)Nc2ccc(O)cc2-c2c1ssc2=S | ? | -3.5 | ? | -2.4 | 8.1% | 8.28µM*
CCOC(=O)CC(NC(=O)C(Cc1ccc(N(CCCl)CCCl)cc1)NC(C)=O)C(=O)OCC (stereo not drawn) | 9.28µM* | 2.2 | -16.8% | -1.9 | 0.4% | 10.6%
CC(=O)Cn1nnc2sc(-c3ccccc3)cc2c1=O | 105.4% | 92.7* | 18.9% | 46.5* | 1.9% | 18.1%
Cc1ccc(C(CC(=O)NCCCN(C)C)c2ccc(OC(C)C)cc2)cc1 (stereo not drawn) | ? | 21.6 | 5.0% | -3.9 | -0.9% | -0.6%
CCCc1nc2c3ccccc3ccn2c1CC1CCCCC1 | / | / | -18.1% | / | / | /
Cc1cc(C)c2c(=O)n3c(nc2c1)C(CC(C)C)NC(=O)c1cccnc1-3 (stereo not drawn) | / | / | 9.8% | / | / | /
Oc1ccc(N=Nc2cccc(C(F)(F)F)c2)cc1C=Nc1ccc(N2CCOCC2)cc1 | ? | -14.1 | -22.9% | -1.5 | 0.1% | 3.29µM*
Cc1cc(C(=O)CSc2nnnn2C)c(C)n1Cc1ccco1 | 85.9% | 87.2* | -7.9% | 70.6* | -0.9% | 88.2%
CCCCCCCCCCCCCCCC[N+](C)(C)Cc1ccc(F)cc1 | / | / | 14.3% | / | / | /
CN(c1ccc(OCC(=O)N2CCOCC2)cc1)S(=O)(=O)c1ccc(Cl)cc1 | 25.8% | 11.0 | 7.2% | 6.4 | 3.6% | ?
CCCOC(=O)c1ccc(NC(=O)CC(C)(C)C)cc1 | 124.6% | 54.2* | 8.7% | 33.6* | 1.0% | -5.3%
COc1ccc(-n2nnnc2/C=C\Nc2ccccc2C(=O)c2ccccc2)cc1 | ? | 22.4 | -2.7% | 1.2 | 5.4% | 8.28µM*
Cc1cc(C)c2nc3nc(C)c(C)cc3c(N)c2c1 | 4.15µM* | 69.7* | -16.3% | 20.2 | -1.3% | ?
CC(=O)c1cccc(NC(=O)N2CCC(c3ccc(C)cc3)C2)c1 (stereo not drawn) | 16.8% | 48.6* | -4.4% | 27.3 | -15.0% | 14.5%
CC(C)CNC(=O)c1c(N)n(/N=C/c2cccnc2)c2nc3ccccc3nc12 | 6.5% | -29.0 | / | -4.1 | 0.0% | 3.29µM*

High-throughput results (PubChem)
